CDC25B CDK2 inh – primary biochemical HTRF screen for blockers of M-phase inducer phosphatase 2 binding to CDK2/cyclin A. P30305+P24941. HTRF CDC25B-CDK2/CyclinA binding, anti-His/anti-Flag; stronger effect = higher value. z-score (no concentration beside the values). 94,000 compounds, 0.72% hits. AID 1259370, 2018; in the data active = z-score above about 3.2
HIV TAR-Tat – TAR RNA-Tat peptide displacers, HIV-1, primary screen, biochemical, FRET, FAM/TAMRA-labeled Tat; HIV-1 TAR RNA, Tat peptide displacement FRET; stronger effect = higher value; z-score (concentration not given with the values); 100,000 compounds, 0.6% hits; active = z-score of 3 or more in at least 2 runs
Active calls of the source: *; . = no result given. This is a sample that favours compounds with a hit; in the whole collection about 0.86% have one here.

SMILES | CDC25B CDK2 inh | HIV TAR-Tat
O=C(c1ccc(Cn2c(SCc3ccccc3F)nc3ccncc32)cc1)N1CCCC1 | -0.66 | 1.9
O=C(COc1ccc(Br)cc1)N(Cc1cccs1)c1ccc(F)cc1 | -0.34 | -0.83
CC1CCCCC1NC(=O)C1(C)Cn2c(cc3occc32)C(=O)N1C1CCCCC1 (stereo not drawn) | . | 3
O=C(CN1C(=O)c2ccccc2Sc2ncccc21)Nc1ccc2c(c1)OCO2 | . | 13*
CCCCCCCCCCCCCCCC(=O)OC[C@H](O)[C@H]1OC(=O)C(O)=C1O | . | 17*
O=c1cc(CSCc2ccco2)nc2sc(-c3ccccc3)nn12 | -1.8 | 1.5
COc1cc(CNc2ccc3[nH]c(=O)[nH]c3c2)cc(Br)c1OC | 8.7* | -0.05
Cc1ccc(Cc2nnc(-c3ccc(N)cc3Cl)o2)cc1 | . | -0.34
COCCN1CCn2c(nc3cc(Nc4nnc(C)c5ccccc45)ccc32)C1 | 14* | 1.6
O=C(NCc1ccc2c(c1)OCO2)c1nc(SCc2ccc(F)cc2)ncc1Cl | -0.83 | 1.7
COc1ccc(NC(=O)Nc2nnc(CC(=O)Nc3ccc(C)cc3)s2)cc1 | 5.5* | .
CC(NC(=O)Nc1cccc(Cl)c1)c1c(-n2cccc2)sc2c1CCCC2 (stereo not drawn) | 1.6 | 1.1
Cc1nc2sccn2c(=O)c1NC(=O)c1ccco1 | . | 1.4
COc1ccc(Br)cc1CNc1cc(C)cc(C)c1 | -2.1 | 0.4
CN(C(=O)CSc1nc(-c2ccccc2)nc2cc(=O)[nH]n12)c1ccccc1 | . | 1.6
Cc1ccc(-c2cnnc(-n3nc(C)c4c3NC(=O)CC4c3ccc(C(=O)O)cc3)n2)cc1 (stereo not drawn) | -0.92 | 0.9
CCOc1ccc(C2CC(=O)N3CN(CCO)CSC3=C2C#N)cc1 (stereo not drawn) | 0.17 | 1.3
O=C(O)CN(CCN(CC(=O)O)Cc1ccccc1O)Cc1ccccc1O | . | 2.2
CN(c1nnc(NC(=O)Nc2ccc(F)cc2)s1)C1CCCCC1 | -1.3 | 2
CCCc1nn2c(=O)cc(COc3cc(C)ccc3C)nc2s1 | 0 | 0.21
Cc1ccc(S(=O)(=O)n2nc(C)c(S(=O)(=O)N3CCCC(C)C3)c2C)cc1 (stereo not drawn) | . | 1.4
C=CCSCC=C | . | 15*
Cc1csc2nc(COc3ccc(NC(=O)c4cccs4)cc3)cc(=O)n12 | -2 | 1.1
Nc1cccc2nsnc12 | -2.1 | .
CC(C)(C)C(=O)CSc1nc2ccccc2c(=O)n1C1CCCC1 | 0.03 | .
SMILES | CDC25B CDK2 inh | HIV TAR-Tat
COc1cccc(-c2nc(-c3cccs3)c(-c3cccs3)[nH]2)c1 | -1.6 | .
O=c1[nH]c2ccc(NCC#Cc3ccccc3)cc2[nH]1 | 0.12 | 0.85
Cn1c(=O)oc2cc(S(=O)(=O)N3CCCC(C(=O)Nc4ccc(F)cc4F)C3)ccc21 (stereo not drawn) | -0.87 | -0.53
CC(C)=CC[C@@H](O)C1=CC(=O)c2c(O)ccc(O)c2C1=O | . | 34*
CC(=O)c1c(C(F)(F)F)nc(=O)n(-c2ccccc2)c1C | -1.3 | .
CC(C)OC(=O)c1ccc2[nH]c3c(c2c1)CCCC3 | 18* | -1.5
Cc1cc(=O)[nH]c(-c2cccs2)n1 | 0.45 | .
C(=C\c1nn2cnnc2s1)/c1ccco1 | -0.67 | 21*
NC(=O)CSc1nc2ccc(NC(=O)c3ccco3)cc2s1 | 12* | 1.8
Cc1nn2c(=O)cc(CSc3ccccc3NC(=O)c3ccco3)nc2s1 | . | -0.08
Clc1ccc(-n2ncc3c(NCCCN4CCOCC4)ncnc32)cc1 | . | -0.96
Nc1ccc(-c2nc3cc(N)c(Cl)cc3[nH]2)cc1 | -6.2 | 5.5*
O=c1ccc(N2CCN(S(=O)(=O)c3cnc[nH]3)CC2)nn1-c1ccc(Cl)cc1 | . | 0.32
COc1cccc(-c2nc(SCc3cc(=O)c4cc(F)ccc4[nH]3)n[nH]2)c1 | . | -1.7
Nc1ccc2nc(SCC(=O)Nc3ccc4nc(SCC(=O)NC5CC5)sc4c3)sc2c1 | 19* | .
N#CC1=C2SCN(c3ccc(F)cc3)CN2C(=O)CC1c1cccs1 (stereo not drawn) | 6* | 0.54
O=C(CCCc1nc2cccnc2n1C1CCCCC1)N1CCCC1 | . | 0.17
CCCCNC(=O)N1CCC(C(=O)c2c(C)c(C)c(C)c(C)c2C)CC1 | -1.3 | .
Cc1ccnc(N2C(=O)c3ccccc3C2Nc2ccccc2)c1 (stereo not drawn) | 0.36 | 1.2
CCN(CC)C(=O)c1oc2ccccc2c1NC(=O)C(C)(C)C | . | 0.42
Cc1cccc(CSc2nc3c(c(=O)[nH]2)C(c2ccc(O)c(O)c2)CC(=O)N3)c1 (stereo not drawn) | -0.51 | 12*
Cc1cc(O)c(C=O)c2c1C(=O)Oc1c(C)c(O)c3c(c1O2)C(O)OC3=O (stereo not drawn) | . | 4*
CCOc1c(Br)cc(CNCCCSc2nnnn2C)cc1OC | -0.58 | 1.4
Cc1nn(C(C)C(=O)N2CCN(C(=O)c3ccco3)CC2)c(=O)c2c1sc1ccccc12 (stereo not drawn) | -0.96 | 1.5
CCOC(=O)c1ccc(N2CSC3=C(C#N)C(c4ccc(SC)cc4)CC(=O)N3C2)cc1 (stereo not drawn) | 5.1* | -2.3
SMILES | CDC25B CDK2 inh | HIV TAR-Tat
CCC(C)NC(=O)c1c(O)c2c([nH]c1=O)CCCC2 (stereo not drawn) | . | 2.3
O=c1c(O[C@@H]2O[C@H](CO)[C@@H](O)[C@H](O)[C@H]2O)c(-c2ccc(O)c(O)c2)oc2cc(O)cc(O)c12 | . | 28*
CCOC(=O)N1CCc2c(sc(N)c2C#N)C1 | 5.7* | .
CCC(C)C1NC(=S)N(Cc2ccccc2)C1=O (stereo not drawn) | -1.1 | .
Cc1cc(-c2ccc(S(=O)(=O)N3CCC(C)CC3)s2)n[nH]1 | . | 0.76
O=C(Nc1nn2c(-c3ccco3)nnc2s1)c1ccco1 | -1.1 | 22*
O=C(O)CSc1nnc(COc2ccc(Cl)cc2)n1-c1ccccc1 | -1.6 | 0.27
CC1=C(c2ccc(Cl)cc2)S(=O)(=O)NC1=NC1CCN(Cc2ccccc2)CC1 | -3 | 1.4
OC(COc1cccc2cccnc12)Cn1c2ccccc2c2ccccc21 (stereo not drawn) | -0.9 | -1.6
CCN1C(=O)c2cccc3c(S(=O)(=O)NC(Cc4ccccc4)C(=O)O)ccc1c23 (stereo not drawn) | -0.79 | 1.1
COc1cccc(O)c1O | . | 13*
CCOCCCNc1cc(N2CCOCC2)c2noc3c2c1C(=O)c1ccccc1-3 | 0.63 | 6.8*
O=C1C(c2ccccc2)=C(Nc2ccc(F)cc2)c2ccccc21 | -1 | 0.45
CCOc1ccc(S(=O)(=O)Nc2ccc3c(c2)N(S(=O)(=O)c2ccccc2)CCC3)cc1 | . | 0.39
COc1cccc([C@@H]2Nc3ccc(C(=O)O)cc3[C@@H]3C=CC[C@@H]32)c1 | 2 | 14*
O=C1c2cccc(O)c2C(=O)c2c(O)cc(CO)cc21 | . | 6.2*
c1cnc2sc(N3CCC4(CC3)OCCO4)nc2c1 | -2.2 | .
Cc1nc2sccn2c1C(=O)NN | 15* | .
CCOC(=O)CSc1nnc(-c2ccccc2)c(=O)[nH]1 | 2.1 | -0.43

High-throughput results (PubChem)
